The record followed here is PubChem BioAssay (NCI).

This is part of a sample that, as a whole, favours compounds with a hit. Of some 83,000 tested, about 20% had one in any assay.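 For each line, cells grew in 96-well plates with the test compound present at a single concentration for 48 hours.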 Unmarked numbers belong to inactive results. Active and inactive are the calls of the source. How the source made its calls: active means growth percent below 10; inactive means the rest.

Among the test systems are HT29 colon; SNB-75 CNS; SNB-19 CNS; U251 CNS; PC-3 prostate; SK-MEL-5 melanoma; UACC-62 melanoma; LOX IMVI melanoma; SK-MEL-28 melanoma; SK-MEL-2 melanoma.
Common to all, as to assay: NCI-60 one-dose screen, 48 h (100 = growth as untreated, 0 = no growth, -100 = all killed)
What all share (conditions): 10 µM

`COc1cccc(Cn2c(-c3nonc3N)nc3ccccc32)c1`: the growth with HT29 colon was -5.42% (active); in the test with SNB-75 CNS it was -16.7% (active); in the test with SNB-19 CNS it was 53.3%; in the test with U251 CNS, 18.4%; in the test with PC-3 prostate it was 11%; in the test on SK-MEL-5 melanoma, 16.8%. Besides, the growth in the test with UACC-62 melanoma is 33.9%; in the test with LOX IMVI melanoma it was 40.9%; in the test with SK-MEL-28 melanoma it was 43.7%; in the test with SK-MEL-2 melanoma, -12.2% (active).
With `COc1ccc2c(c1)/C(=C\c1c[nH]c3ccc(OC)cc13)C(=O)N2`, the growth was 24.9% in the test on HT29 colon; 46.7% in the test on SNB-75 CNS; 77.3% with SNB-19 CNS; 56.2% in the test on U251 CNS; 60.6% in the test with PC-3 prostate; 46.3% in the test with SK-MEL-5 melanoma. Moreover, the growth with UACC-62 melanoma was 39.3%; in the test on LOX IMVI melanoma, 35.9%; in the test on SK-MEL-28 melanoma, 71.7%; in the test with SK-MEL-2 melanoma it was 33.4%.
With `Cc1ccc(NC(=O)Nc2c(Cl)cccc2Cl)cn1`, the growth with HT29 colon is 130%; in the test on SNB-75 CNS it was 92.1%; in the test with SNB-19 CNS it was 102%; in the test with U251 CNS, 89.8%; with PC-3 prostate it was 83.8%; with SK-MEL-5 melanoma, 87.1%. The growth was 78.7% in the test with UACC-62 melanoma, 101% with LOX IMVI melanoma, 130% in the test on SK-MEL-28 melanoma and 91.4% in the test on SK-MEL-2 melanoma.
With `CCN(CC)CCCC(C)Nc1ccc2ccc(Cl)cc2n1` (stereo not given), the growth in the test on HT29 colon is 86.1%; in the test with SNB-75 CNS, 77%; with SNB-19 CNS, 104%; in the test with U251 CNS, 92.7%; in the test with PC-3 prostate, 90.5%; with SK-MEL-5 melanoma, 97.7%. Further, the growth in the test on UACC-62 melanoma is 103%; in the test on LOX IMVI melanoma, 95%; in the test with SK-MEL-28 melanoma it was 106%; in the test with SK-MEL-2 melanoma, 117%.
Consider `COc1cc(-c2cc(/C=C3\C(=O)Nc4ccc(Cl)cc43)[nH]n2)cc(OC)c1OC`, for which the growth with HT29 colon was 24.2%; in the test on SNB-75 CNS it was -5.13% (active); in the test with SNB-19 CNS it was 49.9%; in the test with U251 CNS, 32.1%; in the test on PC-3 prostate it was -13.2% (active); in the test with SK-MEL-5 melanoma, -68.8% (active). In addition, the growth was -59.6% (active) with UACC-62 melanoma, 5.85% (active) in the test on LOX IMVI melanoma, -1.56% (active) in the test on SK-MEL-28 melanoma and -19.1% (active) in the test on SK-MEL-2 melanoma.
Turning to `O=C(C[P+](c1ccccc1)(c1ccccc1)c1ccccc1)C[P+](c1ccccc1)(c1ccccc1)c1ccccc1`, the growth in the test on HT29 colon was -77.3% (active); in the test on SNB-75 CNS, -22.6% (active); in the test with SNB-19 CNS it was 20.3%; with U251 CNS, -91.8% (active); in the test on PC-3 prostate it was -77.7% (active); with SK-MEL-5 melanoma, -88.9% (active). The growth was -79.6% (active) in the test with UACC-62 melanoma, -87.2% (active) in the test on LOX IMVI melanoma, -42% (active) in the test on SK-MEL-28 melanoma and -79.8% (active) with SK-MEL-2 melanoma.
Regarding `Nc1nc(-c2ccccc2Cl)cc(-c2ccc(Cl)cc2Cl)n1`, the growth was 36.6% with HT29 colon; 30.5% with SNB-75 CNS; 78.1% in the test on SNB-19 CNS; 65% in the test with U251 CNS; 74.2% in the test with PC-3 prostate; 75.2% in the test on SK-MEL-5 melanoma. For the same compound, the growth with UACC-62 melanoma was 63.1%; in the test on LOX IMVI melanoma, 55.4%; in the test with SK-MEL-28 melanoma, 88%; with SK-MEL-2 melanoma it was 96.3%.
For `O=[N+]([O-])c1ccc(N/N=C/c2cccc3ccccc23)nc1`, the growth was 97.1% in the test on HT29 colon; 93.2% in the test on SNB-75 CNS; 99.2% with SNB-19 CNS; 93% in the test with U251 CNS; 90.7% with PC-3 prostate; 100% with SK-MEL-5 melanoma. The growth was 91.4% in the test with UACC-62 melanoma, 97.1% with LOX IMVI melanoma, 111% in the test with SK-MEL-28 melanoma and 103% in the test on SK-MEL-2 melanoma.
For `O=C(CC(C(=O)c1ccccc1)N1CCOCC1)c1ccccc1` (stereo not given), the growth in the test on HT29 colon is 92.4%; in the test with SNB-75 CNS it was 101%; in the test with SNB-19 CNS, 95.6%; with U251 CNS, 88%; in the test with PC-3 prostate, 99.4%; in the test on SK-MEL-5 melanoma, 95.5%. The growth was 87.7% in the test on UACC-62 melanoma, 88.4% in the test with LOX IMVI melanoma, 92.2% with SK-MEL-28 melanoma and 102% in the test with SK-MEL-2 melanoma.
On to `CC1(O)CCC2CC3OC3(C)CCC3OC3(C)CCC1C2(C)C` (stereo not given), for which the growth in the test with HT29 colon was 109%; in the test on SNB-75 CNS, 117%; with SNB-19 CNS, 89.8%; in the test on U251 CNS it was 96%; in the test on PC-3 prostate, 170%; in the test on SK-MEL-5 melanoma it was 90.3%. Moreover, the growth is 99.3% with UACC-62 melanoma, 102% in the test on LOX IMVI melanoma, 121% in the test on SK-MEL-28 melanoma and 107% in the test with SK-MEL-2 melanoma.
Take `O=C(Nc1cccc(-n2cc(-c3ccncc3)c(-c3cc(O)cc(Cl)c3)n2)c1)Nc1ccc(Cl)c(C(F)(F)F)c1`: the growth was 35.3% in the test with HT29 colon; 24.1% with SNB-75 CNS; 44.5% in the test on SNB-19 CNS; -26.5% (active) in the test on U251 CNS; 5.34% (active) with PC-3 prostate; 23.8% in the test with SK-MEL-5 melanoma. In addition, the growth in the test on UACC-62 melanoma was -1.44% (active); with LOX IMVI melanoma, 2.08% (active); with SK-MEL-28 melanoma it was -13.5% (active); with SK-MEL-2 melanoma it was -37.9% (active).
Take `CC(C)(C)NC/C(=C\c1ccccc1)C(=O)c1ccccc1`: the growth is -46.1% (active) in the test with HT29 colon; 26.9% in the test on SNB-75 CNS; 66.1% with SNB-19 CNS; -18.1% (active) in the test on U251 CNS; 0.348% (active) in the test on PC-3 prostate; -66.9% (active) with SK-MEL-5 melanoma. Moreover, the growth is -79.3% (active) in the test with UACC-62 melanoma, -77% (active) in the test on LOX IMVI melanoma, -29.2% (active) with SK-MEL-28 melanoma and -64.3% (active) in the test on SK-MEL-2 melanoma.
Consider `CCN(CC)Cc1cc(Nc2ccnc3cc(Cl)ccc23)ccc1OC`, for which the growth was 33.7% in the test with HT29 colon; 86.8% in the test on SNB-75 CNS; 94.1% in the test with SNB-19 CNS; 82% in the test on U251 CNS; 66.7% with PC-3 prostate; 91.6% in the test on SK-MEL-5 melanoma. Also, the growth was 104% in the test on UACC-62 melanoma, 47.7% in the test with LOX IMVI melanoma, 108% with SK-MEL-28 melanoma and 116% in the test on SK-MEL-2 melanoma.
`ClCCOCCn1cnc2c(Cl)nc(Cl)nc21`: the growth was 36.6% in the test on HT29 colon; 57.1% in the test on SNB-75 CNS; 88.2% in the test on SNB-19 CNS; 67.3% with U251 CNS; 35.2% in the test on PC-3 prostate; 52.3% with SK-MEL-5 melanoma. Also, the growth with UACC-62 melanoma is 45.1%; in the test on LOX IMVI melanoma, -13.9% (active); in the test with SK-MEL-28 melanoma it was 72.8%; in the test on SK-MEL-2 melanoma it was 67.6%.
